# Active and inactive are the calls of the source. Unless noted, no rule for the calls is given here.
# Tests used:
# [1] = system: Wnt5a (protein binding on small-molecule microarray); test: small molecules binding Wnt5a protein – biophysical, small-molecule microarray, 635/667 nm fluorescence, primary screen (AID 1142); settings: 635 nm fluorescence, higher = more signal;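 also: fluorescence read at 667 nm with signal to noise per printed feature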
# [2] = ATP-based viability of Huh7 replicon cells – cell-based, CellTiter-Glo luminescence, basal, 48 h, cytotoxicity control for HCV replication inhibitor project, primary screen (AID 1143); settings: higher = more signal, called active from +8 up or from −8 down;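 also: Huh7 hepatoma cells carrying a hepatitis C replication reporter with no stimulus; test concentration not given here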
# [3] = Pseudomonas biofilm growth suppression – PAO1 strain, BacTiter-Glo luminescence, LB-PBS, primary screen (AID 1144); settings: P. aeruginosa PAO1 biofilm, 12 h, higher = more signal
# [4] = basal CRE-LacZ reporter activity in PC12 – cell-based, unstimulated, primary screen (AID 1145); settings: no forskolin, luminescence, 4.5 h, higher = more signal, called active from +8 up or from −8 down
# [5] = forskolin-driven CRE-LacZ activity in PC12 – cell-based, CRE-LacZ reporter, forskolin-stimulated, primary screen (AID 1146); settings: luminescence, 4.5 h, higher = more signal, called active from +8 up or from −8 down;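 also: PC12 cells with 6xCRE LacZ reporter stimulated by forskolin 10 µM; beta-galactosidase reporter signal reflecting CREB driven transcription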
# [6] = molecular target: Streptavidin (Streptomyces avidinii) (UniProt P22629); test: compounds binding control protein streptavidin – biophysical, small-molecule microarray, 635/667 nm fluorescence, artefact control for SMM compound annotation, primary screen (AID 1147); settings: higher = more signal;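 also: signal reflects streptavidin binding to arrayed compounds as a control protein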
# [7] = probe aInhba binding on compound microarray – biochemical, small-molecule microarray, 635/667 nm fluorescence, primary screen (AID 1148); settings: higher = more signal;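 also: score merges 667nm spot fluorescence with signal-to-noise for antibody binding to printed compounds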
# Torsin-1A (Homo sapiens) [8] = molecular target: Torsin-1A (Homo sapiens) (UniProt O14656); test: TOR1A wild-type binding on microarray – cell lysate, small-molecule microarray, lysate, 635/667 nm, primary screen (AID 1149); settings: COS7 hTOR1A-WT lysate, 635 nm fluorescence, higher = more signal
# Torsin-1A (Homo sapiens) [9] = molecular target: Torsin-1A (Homo sapiens) (UniProt O14656); test: torsin A mutant lysate binding on microarrays – cell lysate, small-molecule microarray, COS7 lysate, 635/667 nm fluorescence, primary screen (AID 1150); settings: COS7 hTOR1A mutant lysate, 635 nm fluorescence, higher = more signal;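 also: score pools 667 nm emission and signal to noise measuring lysate protein binding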
# [10] = system: Sonic hedgehog protein (Shh); test: Sonic hedgehog microarray binding compounds – biochemical, small-molecule microarray, 635/667 nm fluorescence, primary screen (AID 1151); settings: 635 nm fluorescence, higher = more signal;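 also: Shh protein binding to compounds spotted on small-molecule microarray slides; score combines spot fluorescence intensity with signal-to-noise across triplicate slides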
# [11] = optical density shifts of acrAB sulA E. coli – strain DRC41, OD650, 48 h, E. coli filamentation inducer project, primary screen (AID 1152); settings: higher = more signal, called active from +8 up or from −8 down;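 also: E. coli MC1000 strain DRC41 lacking acrAB efflux pump and sulA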
# [12] = probe aLefty1 binding on compound microarray – biochemical, small-molecule microarray, 635/667 nm fluorescence, primary screen (AID 1153); settings: higher = more signal;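 also: score merges spot fluorescence with signal-to-noise ratio from the scanned slide images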
# [13] = plasmodial surface anion channel blockers, osmotic lysis – cell-based, P. falciparum Indochina, OD700, 1 h, primary screen (AID 1154); settings: P. falciparum Indochina infected RBC osmotic lysis, higher = more signal, called active from +8 up or from −8 down
# [14] = plasmodial surface anion channel blockers, osmotic lysis – cell-based, P. falciparum Indochina, OD700, 2 h, primary screen (AID 1155);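 also: lysis reports solute entry through the parasite surface anion channel PSAC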; settings: P. falciparum Indochina infected erythrocytes, higher = more signal, called active from +8 up or from −8 down
# [15] = changes in parasitized red cell lysis, either direction – P. falciparum Indochina, OD700, 3 h, PSAC antagonist project, primary screen (AID 1156); settings: P. falciparum-infected erythrocytes, osmotic lysis, higher = more signal, called active from +8 up or from −8 down
# [16] = plasmodial surface anion channel blockers, osmotic lysis – cell-based, P. falciparum Indochina, OD700, 18 h, primary screen (AID 1157); settings: P. falciparum Indochina infected erythrocytes, osmotic lysis OD700, 18 h; higher = more signal, called active from +8 up or from −8 down
# [17] = S6 kinase pathway phospho-S6 level changes – cell-based, A549, cytoblot, luminescence, serum-stimulated, primary screen (AID 1158); settings: 5 h, higher = more signal;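 also: serum-stimulated A549 lung adenocarcinoma cells; signal is phosphorylated S6 detected by cytoblot immunostaining with HRP secondary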
# [18] = molecular target: NADPH oxidase 2 (Homo sapiens) (UniProt P04839); test: compounds shifting NOX2 Amplex Red fluorescence – cell-based, HEK293-NOX2, PMA-stimulated, NOX inhibitor project, primary screen (AID 1159); settings: 45 min, higher = more signal, called active from +8 up or from −8 down; also: test concentration not given here
# [19] = molecular target: NADPH oxidase 4 (Homo sapiens) (UniProt Q9NPH5); test: compounds shifting NOX4 Amplex Red fluorescence – cell-based, HEK293-NOX4, tetracycline-induced, NOX inhibitor project, primary screen (AID 1160); settings: HEK293-NOX4, Amplex Red H2O2 fluorescence, 45 min; higher = more signal, called active from +8 up or from −8 down
# [20] = molecular target: NADPH oxidase 5 (Homo sapiens) (UniProt Q96PH1); test: compounds shifting NOX5 Amplex Red fluorescence – cell-based, HEK293-NOX5, NOX inhibitor project, primary screen (AID 1161); settings: HEK293-NOX5, ionomycin, 45 min, higher = more signal
# NADPH oxidase 5 (Homo sapiens), sequence (Q96PH1 whole entry, looked up): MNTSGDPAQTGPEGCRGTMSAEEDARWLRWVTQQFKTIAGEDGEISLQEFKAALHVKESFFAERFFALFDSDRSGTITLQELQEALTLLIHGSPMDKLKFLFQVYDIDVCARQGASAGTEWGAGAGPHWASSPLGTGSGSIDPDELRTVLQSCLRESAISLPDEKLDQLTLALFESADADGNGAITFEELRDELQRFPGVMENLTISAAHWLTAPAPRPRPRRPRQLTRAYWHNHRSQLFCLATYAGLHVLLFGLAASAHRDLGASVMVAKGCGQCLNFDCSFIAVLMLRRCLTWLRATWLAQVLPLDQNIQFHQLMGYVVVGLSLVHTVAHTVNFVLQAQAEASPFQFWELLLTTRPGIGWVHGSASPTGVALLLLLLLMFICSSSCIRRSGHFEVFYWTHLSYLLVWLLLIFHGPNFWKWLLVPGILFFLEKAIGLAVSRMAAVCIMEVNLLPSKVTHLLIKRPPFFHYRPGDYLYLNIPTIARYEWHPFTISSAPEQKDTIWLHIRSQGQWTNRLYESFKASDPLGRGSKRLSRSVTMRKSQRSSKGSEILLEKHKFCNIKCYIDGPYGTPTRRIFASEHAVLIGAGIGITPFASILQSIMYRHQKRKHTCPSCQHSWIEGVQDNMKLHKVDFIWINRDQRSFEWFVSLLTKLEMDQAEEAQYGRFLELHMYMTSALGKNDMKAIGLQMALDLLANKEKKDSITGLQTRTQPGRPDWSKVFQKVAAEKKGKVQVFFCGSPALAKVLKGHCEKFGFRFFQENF
# Streptavidin (Streptomyces avidinii), sequence (P22629 whole entry, looked up): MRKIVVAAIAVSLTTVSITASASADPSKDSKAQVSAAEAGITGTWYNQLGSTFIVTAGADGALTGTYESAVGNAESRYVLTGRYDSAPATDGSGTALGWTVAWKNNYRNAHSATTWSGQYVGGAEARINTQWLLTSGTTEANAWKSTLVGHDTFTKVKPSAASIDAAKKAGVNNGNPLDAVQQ
# NADPH oxidase 4 (Homo sapiens), sequence (Q9NPH5 whole entry, looked up): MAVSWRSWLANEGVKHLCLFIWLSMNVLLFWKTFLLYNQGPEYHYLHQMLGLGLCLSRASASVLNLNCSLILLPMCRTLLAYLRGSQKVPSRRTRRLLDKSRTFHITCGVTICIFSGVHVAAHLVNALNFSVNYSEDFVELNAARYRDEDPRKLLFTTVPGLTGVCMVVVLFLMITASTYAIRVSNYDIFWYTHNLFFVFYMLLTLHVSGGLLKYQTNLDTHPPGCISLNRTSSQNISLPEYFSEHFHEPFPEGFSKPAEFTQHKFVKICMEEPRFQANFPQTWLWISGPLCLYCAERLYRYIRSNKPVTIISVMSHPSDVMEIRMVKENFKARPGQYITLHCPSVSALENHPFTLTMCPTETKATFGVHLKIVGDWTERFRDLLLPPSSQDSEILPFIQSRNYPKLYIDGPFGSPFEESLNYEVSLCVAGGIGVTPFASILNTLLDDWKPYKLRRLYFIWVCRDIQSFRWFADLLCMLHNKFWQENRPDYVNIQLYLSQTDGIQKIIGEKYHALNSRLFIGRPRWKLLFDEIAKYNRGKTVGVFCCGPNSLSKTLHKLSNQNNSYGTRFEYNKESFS
# NADPH oxidase 2 (Homo sapiens), sequence (P04839 whole entry, looked up): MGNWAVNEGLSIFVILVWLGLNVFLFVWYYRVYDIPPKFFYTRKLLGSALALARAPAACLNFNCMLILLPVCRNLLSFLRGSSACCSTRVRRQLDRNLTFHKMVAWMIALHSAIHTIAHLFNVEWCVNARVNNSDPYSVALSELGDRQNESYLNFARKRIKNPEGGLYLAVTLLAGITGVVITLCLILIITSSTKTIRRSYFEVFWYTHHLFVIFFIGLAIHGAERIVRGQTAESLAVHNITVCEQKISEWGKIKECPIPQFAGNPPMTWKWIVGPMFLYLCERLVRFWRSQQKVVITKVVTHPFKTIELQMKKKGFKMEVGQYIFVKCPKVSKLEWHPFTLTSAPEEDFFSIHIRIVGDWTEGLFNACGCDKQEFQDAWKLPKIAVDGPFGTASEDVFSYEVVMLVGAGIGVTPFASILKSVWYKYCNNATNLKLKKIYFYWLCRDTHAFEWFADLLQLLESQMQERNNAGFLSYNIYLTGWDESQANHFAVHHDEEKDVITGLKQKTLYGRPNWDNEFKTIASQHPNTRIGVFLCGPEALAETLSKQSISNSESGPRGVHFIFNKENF
# Torsin-1A (Homo sapiens), sequence (O14656 whole entry, looked up): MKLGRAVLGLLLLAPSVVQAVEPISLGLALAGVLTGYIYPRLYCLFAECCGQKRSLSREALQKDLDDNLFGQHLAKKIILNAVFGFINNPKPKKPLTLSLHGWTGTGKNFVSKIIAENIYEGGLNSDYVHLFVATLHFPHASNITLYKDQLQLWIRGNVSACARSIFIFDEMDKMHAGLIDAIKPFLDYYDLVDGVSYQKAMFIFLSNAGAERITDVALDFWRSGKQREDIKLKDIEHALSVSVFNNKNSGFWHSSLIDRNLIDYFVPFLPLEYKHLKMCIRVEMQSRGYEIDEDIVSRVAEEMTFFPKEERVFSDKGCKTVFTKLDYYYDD
SMILES,composite z-score [1],z-score [2],z-score [3],z-score [4],z-score [5],composite z-score [6],composite z-score [7],composite z-score (Torsin-1A (Homo sapiens) [8]),composite z-score (Torsin-1A (Homo sapiens) [9]),composite z-score [10],z-score [11],composite z-score [12],z-score [13],z-score [14],z-score [15],z-score [16],z-score [17],z-score [18],z-score [19],z-score [20]
Cc1cc(C)c(C(O)C2C=CC3C(=O)NC(=O)C3N2Nc2ccc(Cl)cc2Cl)c(C)c1 (stereo not given),0.0976,-0.943 (inactive),-0.882 (inactive),-0.329 (inactive),-0.496 (inactive),1.64,0.249,0.148,0.697,-0.684,-2.38 (inactive),0.479,3.38 (inactive),1.18 (inactive),-1.55 (inactive),0.876 (inactive),-0.919,0.614 (inactive),-4.94 (inactive),-1.3
COc1ccccc1CN1C(=O)c2ccccc2[C@](Cc2ccccc2I)(C(=O)NCC(F)(F)F)[C@@H]1c1ccc(CO)cc1,0.431,-2.75 (inactive),-0.243 (inactive),-0.735 (inactive),6.82 (inactive),1.14,0.189,1.36,-0.103,0.251,-0.566 (inactive),0.126,5.37 (inactive),0.82 (inactive),2.38 (inactive),0.401 (inactive),-0.317,1.71 (inactive),-1.73 (inactive),-1.05
O=C(NCC(F)(F)F)[C@@H]1c2ccccc2C(=O)N(Cc2cc(F)cc(C(F)(F)F)c2)[C@H]1c1ccc(CO)cc1,-0.328,-1.77 (inactive),-1.38 (inactive),-0.529 (inactive),0.861 (inactive),-1.24,-0.128,-1.73,-1.22,-1.09,0.319 (inactive),0.0494,1.71 (inactive),-0.0966 (inactive),1.24 (inactive),0.449 (inactive),0.286,0.898 (inactive),-1.68 (inactive),-1.17
COC(=O)[C@@]1(Cc2ccc(OC)cc2)[C@H]2c3cc(C(=O)N(C)C)n(CCO)c3C[C@H]2CN1C(=O)c1ccccc1,0.29,-0.0015 (inactive),0.371 (inactive),-0.182 (inactive),1.23 (inactive),1.61,0.488,0.145,1.16,-0.544,-1.2 (inactive),0.564,0.845 (inactive),0.145 (inactive),0.0732 (inactive),0.446 (inactive),-0.775,0.331 (inactive),-1.49 (inactive),-1.91
C=CCC(OC(C)=O)[C@@H]1[C@@H](N(Cc2ccc(-c3cccc(C(F)(F)F)c3)o2)C(=O)c2ccc(-c3ccccc3)cc2)c2cc(OCCCO)ccc2N1C(=O)c1ccc2ccccc2n1 (stereo not given in full),-0.0222,0.0285 (inactive),-0.171 (inactive),0.222 (inactive),0.53 (inactive),0.0257,-0.0762,-0.48,-0.0764,0.406,-0.662 (inactive),-0.0501,0.394 (inactive),-0.262 (inactive),0.0785 (inactive),0.188 (inactive),1.02,-1.73 (inactive),-1.3 (inactive),-0.764
COC(=O)[C@@]1(Cc2ccc(F)cc2)[C@H]2c3cc(C(=O)N(C)C)n(Cc4cc(F)cc5c4OCOC5)c3C[C@H]2CN1C(=O)c1ccccc1,0.462,-3.74 (inactive),0.258 (inactive),0.397 (inactive),-0.201 (inactive),1.15,0.115,0.141,0.702,0.3,-0.62 (inactive),0.487,5.56 (inactive),0.0161 (inactive),0.366 (inactive),-1.27 (inactive),1.16,-0.508 (inactive),0.966 (inactive),-3.94
CN(C)C(=O)C1N=C(c2ccc(OCCCO)cc2)N(c2ccccc2)O1 (stereo not given),1.15,-1.17 (inactive),0.265 (inactive),0.0451 (inactive),-0.102 (inactive),-0.151,0.0658,1.19,1.56,2.03,0.975 (inactive),0.0509,18.3 (active),2.14 (inactive),0.0521 (inactive),0.325 (inactive),0.296,-4.12 (inactive),-0.509 (inactive),-1.12
CC(C)(C)OC(=O)CC[C@]1(C(=O)NCC(O)CO)N=C(c2ccc(OCCCO)cc2)O[C@H]1c1ccccc1 (stereo not given in full),0.167,-4.48 (inactive),-1.56 (inactive),-0.356 (inactive),-0.729 (inactive),0.291,0.0391,0.709,1.6,-1.56,1.79 (inactive),0.125,19.9 (active),1.43 (inactive),2.61 (inactive),-1.32 (inactive),2.01,0.246 (inactive),0.678 (inactive),0.199
[N-]=[N+]=NCc1ccccc1C[C@@]1(C(=O)N2CCOCC2)N=C(c2ccc(OCCCO)cc2)O[C@@H]1c1ccccc1,0.464,-5.68 (inactive),-0.244 (inactive),0.922 (inactive),-0.951 (inactive),1.35,0.0589,1.19,1.31,-0.796,0.083 (inactive),0.276,27 (active),17.1 (active),2.37 (inactive),0.889 (inactive),2.41,-4.45 (inactive),-1.12 (inactive),-2.14
